# According to PubChem BioAssay (NCI):
# About 83,000 compounds went through this panel and 20% of them were active in at least one assay; those are over-represented in the sample as a whole.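 Growth was measured after 48 h exposure to one concentration of compound in 96-well plates. Values under 10 count as active.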 A number with no mark means an inactive call. The source made the active and inactive calls.
# Assays:
# Experiment in all cases: NCI-60 one-dose screen, 48 h (100 = growth as untreated, 0 = no growth, -100 = all killed)
# Details in all cases: 10 µM unless noted
# EKVX NSCLC = test system: EKVX NSCLC
# SN12C renal = test system: SN12C renal
# UO-31 renal = test system: UO-31 renal
# TK-10 renal = test system: TK-10 renal
# ACHN renal = test system: ACHN renal
# CAKI-1 renal = test system: CAKI-1 renal
# A498 renal = test system: A498 renal
# CCRF-CEM leukemia = test system: CCRF-CEM leukemia
# MOLT-4 leukemia = test system: MOLT-4 leukemia
# RPMI-8226 leukemia = test system: RPMI-8226 leukemia
# OVCAR-8 ovarian = test system: OVCAR-8 ovarian
# OVCAR-5 ovarian = test system: OVCAR-5 ovarian
# OVCAR-4 ovarian = test system: OVCAR-4 ovarian
# SK-OV-3 ovarian = test system: SK-OV-3 ovarian
# IGROV1 ovarian = test system: IGROV1 ovarian
# NCI/ADR-RES ovarian = test system: NCI/ADR-RES ovarian
# T-47D breast = test system: T-47D breast
# HS 578T breast = test system: HS 578T breast
# OVCAR-3 ovarian = test system: OVCAR-3 ovarian
SMILES,growth (EKVX NSCLC) [%],growth (SN12C renal),growth (UO-31 renal),growth (TK-10 renal),growth (ACHN renal) [%],growth (CAKI-1 renal) [%],growth (A498 renal) [%],growth (CCRF-CEM leukemia) [%],growth (MOLT-4 leukemia) [%],growth (RPMI-8226 leukemia),growth (OVCAR-8 ovarian) [%],growth (OVCAR-5 ovarian) [%],growth (OVCAR-4 ovarian),growth (SK-OV-3 ovarian),growth (IGROV1 ovarian) [%],growth (NCI/ADR-RES ovarian),growth (T-47D breast) [%],growth (HS 578T breast) [%],growth (OVCAR-3 ovarian) [%]
Cn1cc(-c2csc(-c3c[nH]c4ncccc34)n2)c2cc(Br)cnc21,24.2,4.21% (active),28.8%,-21.8% (active),29.6,12.5,71.7,68,76.2,61.8%,22.4,82.3,-34.6% (active),0.893% (active),27.3,29.2%,20.7,–,–
C=Cc1nn2c(CCC(=O)c3nc4ccccc4[nH]3)nnc2s1,106,101%,76.2%,131%,96.2,96.7,135,104,102,110%,108,102,110%,106%,106,100%,106,–,–
COc1cccc(-c2nnc(N)o2)c1,100,97.2%,97.1%,121%,103,98.4,97.8,103,110,109%,98.7,105,97.9%,115%,102,102%,97.7,101,–
Clc1ccc(CCC(Cn2ccnc2)Sc2c(Cl)cccc2Cl)cc1 (configuration not stated),52.2,55.6%,30.5%,52.4%,65.4,43.3,73.7,35.1,34.6,25.2%,63.8,68,60.4%,91.1%,59,28.2%,39.5,90.8,59.4
COc1ccc2c(c1)nc(N)c1c3cc(C)c(C)cc3cn21,72,84.1%,59.6%,108%,71.4,59.2,79.7,70.9,69.2,81.1%,82.3,111,78.5%,86.8%,77.2,37.3%,63.8,–,70.6
C[C@@H]1CC[C@H]2[C@@H](C)C(O)O[C@@H]3O[C@]4(C)CC[C@@H]1[C@]32OO4 (some centres not stated),29.9,23.6%,1.61% (active),27.3%,22.1,22.9,68.2,28.5,33.8,3.35% (active),19.2,26.5,40.2%,95.4%,38.9,9.21% (active),36.3,46.4,–
Cn1cc(-c2nc(-c3c[nH]c4ncccc34)cs2)c2cccnc21,50.5,84.4%,52.9%,31%,41.4,28.3,50.1,65.3,69.3,67.1%,82.9,83.6,70.4%,62%,61.5,44.7%,51.4,–,82.6
CCN1CCN(c2cc(-c3cn[nH]c3-c3cc(C)cc(OC)c3)nc(-c3cccnc3)n2)CC1,106,85%,45.8%,105%,73.7,73.7,15.1,84.5,52,86.2%,79.6,124,94%,116%,84.4,91.5%,83.1,68.8,67.6
CCOc1ccccc1C(=O)OCC(=O)Nc1cccc(S(=O)(=O)N(C)C)c1,104,103%,79%,169%,121,95.2,118,169,105,85.8%,92.9,94.9,95.2%,129%,98.5,96.8%,66.5,95.3,–
